# About 79,000 compounds went through this panel and 15% of them were active in at least one assay; those are over-represented in the sample as a whole. Values without a mark were called inactive. Activity calls are given as the source filed them. No stated cut-off is given here; in the data, active means growth inhibition above about 70%; inactive means the rest.
# Tests used:
# [1] = NCI Yeast Anticancer Drug Screen. Data for the rad50 strain (AID 155);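 further: 0% = growth of vehicle-only cultures of the same strain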; conditions: S. cerevisiae rad50 strain growth inhibition, stronger effect = higher value
# Summary of the method: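 A DNA repair-deficient yeast mutant serves as the test organism; compound-induced growth inhibition is calculated against vehicle-treated cells.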
# [2] = NCI Yeast Anticancer Drug Screen. Data for the mec2-1 strain (AID 157); conditions: S. cerevisiae mec2-1 strain, stronger effect = higher value
# Summary of the method: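 Readout is yeast growth inhibition, normalised to vehicle-treated controls, in the mec2-1 strain exposed to compound.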
# [3] = NCI Yeast Anticancer Drug Screen. Data for the sgs1 mgt1 strain (AID 161);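 further: 0% = growth of cultures given vehicle only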; conditions: S. cerevisiae sgs1 mgt1 strain, stronger effect = higher value
# Summary of the method: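 Growth of a repair-deficient yeast mutant was monitored after compound treatment and expressed as inhibition relative to vehicle-treated cultures.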
# [4] = NCI Yeast Anticancer Drug Screen. Data for the cln2 rad14 strain (AID 165);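 further: 0% = growth equal to vehicle treated cultures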; conditions: S. cerevisiae cln2 rad14 strain, stronger effect = higher value
# Summary of the method: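 Relative to vehicle controls, growth inhibition of compound-treated cln2 rad14 yeast was recorded.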
# [5] = NCI Yeast Anticancer Drug Screen. Data for the bub3 strain (AID 167); conditions: S. cerevisiae bub3 mutant strain, stronger effect = higher value
# Summary of the method: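 Inhibition values come from growth of compound-treated mutant yeast normalised to vehicle-treated controls.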
# [6] = NCI Yeast Anticancer Drug Screen. Data for the mlh1 rad18 strain (AID 175); conditions: S. cerevisiae mlh1 rad18 strain growth inhibition, stronger effect = higher value
# Summary of the method: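 Test agents were incubated with a yeast strain of defined genotype (DNA damage repair defect). Inhibition of growth was derived by comparison with vehicle-exposed cultures.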
# [7] = at 5.0 µM (retest, dose inferred, filed as 0.5)
# [8] = at 50.0 µM (retest, dose inferred, filed as 5.0)
Structure (SMILES),"growth inhibition [1, 7]","growth inhibition [1, 8]",growth inhibition ([1]; at 50.0 µM),"growth inhibition [2, 7]","growth inhibition [2, 8]",growth inhibition ([2]; at 50.0 µM),"growth inhibition [3, 7]","growth inhibition [3, 8]",growth inhibition ([3]; at 50.0 µM),"growth inhibition [4, 7]","growth inhibition [4, 8]",growth inhibition ([4]; at 50.0 µM),"growth inhibition [5, 7]","growth inhibition [5, 8]",growth inhibition ([5]; at 50.0 µM),"growth inhibition [6, 7]","growth inhibition [6, 8]",growth inhibition ([6]; at 50.0 µM)
CN1CCN(CC(=O)c2c(-c3ccccc3)[nH]c3ccccc23)CC1,68%,4%,33.2%,56%,1%,15.8%,66%,7%,9.45%,50%,21%,33.1%,58%,4%,-9.9%,80% (active),1%,8.15%
CC(=O)OCC1OC(OC2CCCc3c(O)c4c(c(O)c32)C(=O)c2ccccc2C4=O)C(OC(C)=O)C(OC(C)=O)C1OC(C)=O (configuration not stated),32%,96% (active),97.6% (active),-8%,98% (active),99.5% (active),16%,98% (active),98.8% (active),2%,96% (active),28.9%,16%,98% (active),99.2% (active),19%,97% (active),82.1% (active)
CCCCn1c(C)nc2cc(C(F)(F)F)cc(N)c21,0%,41%,78.6% (active),-4%,35%,48.3%,0%,31%,93.6% (active),-5%,8%,6.6%,-8%,10%,31.9%,-11%,65%,43.5%
CC(C)(C)C(NO)C(O)N1CCCCC1 (configuration not stated),-155%,-141%,20.2%,-53%,-52%,6.25%,-59%,-63%,17.1%,-63%,-57%,50%,-69%,-73%,-4%,-118%,-105%,12.4%
O=Nc1c2n[nH]c1CCCCCCCCC2,24%,99% (active),99.4% (active),45%,99% (active),99.4% (active),56%,99% (active),99.5% (active),23%,99% (active),99.5% (active),37%,99% (active),99.3% (active),75% (active),99% (active),96.8% (active)
Oc1cc2c(cc1C(c1ccc(Cl)cc1)N1CCOCC1)OCO2 (configuration not stated),1%,98% (active),99% (active),-1%,99% (active),99.2% (active),7%,99% (active),99% (active),-8%,83% (active),96.5% (active),-7%,98% (active),98.9% (active),0%,99% (active),98.8% (active)
COc1ccc(-c2c3c(cc4cc5c(cc24)OCO5)C(=O)OC3)cc1OC,26%,96% (active),92.5% (active),30%,96% (active),93.9% (active),57%,96% (active),93.7% (active),16%,87% (active),92.3% (active),51%,97% (active),92.3% (active),62%,96% (active),78.8% (active)
Oc1ccccc1C(=NNc1ccccc1)c1ccccc1O,40%,96% (active),94.8% (active),27%,98% (active),94.8% (active),46%,97% (active),94.8% (active),49%,97% (active),95.8% (active),42%,98% (active),95.8% (active),70% (active),98% (active),90.9% (active)
C(=C\c1cccc2ccccc12)/c1ccncc1,8%,97% (active),98.9% (active),-19%,99% (active),99.2% (active),-14%,98% (active),99.2% (active),-2%,96% (active),99% (active),4%,97% (active),98.5% (active),-11%,98% (active),99.1% (active)
O=C1C(Br)CCC1(c1ccccc1)c1ccccc1 (configuration not stated),5%,91% (active),97% (active),6%,93% (active),97.2% (active),4%,97% (active),98% (active),4%,78% (active),78.8% (active),-10%,94% (active),95.7% (active),3%,96% (active),98.2% (active)
O=C1C=CC(=O)N1Cc1ccccc1,98% (active),99% (active),99.3% (active),100% (active),100% (active),99.7% (active),97% (active),99% (active),99.5% (active),97% (active),100% (active),99% (active),99% (active),100% (active),99.3% (active),95% (active),100% (active),99.2% (active)
CCCOC(=O)C#CC(=O)OCCC,37%,96% (active),94.6% (active),29%,99% (active),63%,43%,99% (active),48.8%,21%,99% (active),93.6% (active),25%,99% (active),7.3%,69%,99% (active),74.6% (active)
CN(C)c1ccc(C2(c3ccc(N(C)C)cc3)OC(=O)c3ccccc32)cc1,2%,-6%,26.6%,1%,-6%,14.2%,1%,-3%,14.5%,-5%,-26%,16.9%,60%,61%,82.6% (active),-9%,-40%,38.9%
CC(C)Cc1cc2c(cc1O)CCC1C2CC[C@@]2(C)C1CC[C@@H]2O (some centres not stated),-10%,97% (active),75.8% (active),-17%,95% (active),80.4% (active),-12%,97% (active),86.5% (active),-22%,98% (active),89.3% (active),-34%,97% (active),87% (active),-11%,97% (active),88.4% (active)
Nc1ccc(S(=O)(=O)Nc2nc3ccccc3nc2N2CCCCC2)cc1,29%,46%,51.8%,35%,44%,40.8%,32%,94% (active),64.7%,36%,91% (active),32.3%,30%,96% (active),76.4% (active),44%,60%,85.9% (active)
OCC(c1ccccc1)c1ccccc1,24%,42%,77.8% (active),2%,6%,54.5%,41%,34%,76.5% (active),2%,9%,-14.2%,39%,43%,18%,11%,22%,80.2% (active)
C[C@H]1CC[C@@H]2[C@@H](C)[C@H]3[C@H](C[C@H]4[C@@H]5CC=C6C[C@@H](O)CC[C@]6(C)[C@H]5C[C@H](O)[C@]34C)N2C1,-6%,8%,-17.8%,19%,-7%,-45.2%,-3%,0%,-7.65%,16%,-2%,38.9%,1%,-6%,-47.1%,1%,7%,3%
CSC1=Nc2ccccc2SC(c2ccccc2)C1c1ccccc1 (configuration not stated),4%,14%,20.1%,0%,15%,29.3%,6%,17%,67%,-3%,-9%,84.7% (active),5%,7%,53.3%,3%,8%,63.9%
CC(C)c1ccc(O)c(Cc2cc(C(C)C)ccc2O)c1,42%,98% (active),98.2% (active),23%,98% (active),98.3% (active),20%,99% (active),96.7% (active),20%,98% (active),97.1% (active),20%,99% (active),98.6% (active),64%,98% (active),97.5% (active)

# Reference: PubChem BioAssay (NCI)
